Experimental data taken from the supplement of paper PMC10849652.
About 8,800 targets were measured; listed, in parts, are those with a hit and a random draw of the rest. About 0.5% of all pairs of compound and target were hits. Unmarked numbers belong to inactive results.

What was measured:
Assay in all cases: log2 fold change, soluble protein after heating vs DMSO (PISA); higher = thermal stabilisation; K562 lysate, 10 uM; active = over 0.2 and 3.5 SD of the protein, either way, in both replicates (recomputed)
[1] = compound: C1=CC=C(C=C1)[C@H](COC2=CC3=C(C=C2)NC(=O)N3)NC(=O)C4=CC=CN(C4=O)CC5=CC(=C(C=C5)F)F
How it was run: (§1)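 Quantification was by TMTpro 16plex LC-MS/MS with equalised channel sums, applied to the supernatant after 21,000xg for 90 min. Samples were crude K562 extract at 1 mg/mL protein in PBS pH 7.4 with 1 mM MgCl2, treated with 10 μM compound for 30 min, heated for 3 min across 48°C-58°C, pooled and brought to 0.5% NP-40 at 4°C. Values are log-two fold changes in thermal stability relative to solvent controls, from duplicates.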

[2] = compound: CC1=C(SC2=C1C(=N[C@H](C3=NN=C(N32)C)CC(=O)N)C4=CC=C(C=C4)Cl)C
How it was run: as §1

[3] = compound: Cc1sc2c(c1C)C(c1ccc(Cl)cc1)=N[C@@H](CC(=O)OC(C)(C)C)c1nnc(C)n1-2
How it was run: as §1

[4] = compound: c1ccc([C@@H]2C[C@H]2NC2CCNCC2)cc1
How it was run: as §1

[5] = compound: CC1=C2C(=CC=C1)N=C(N(C2=O)C3=CC=CC=C3C)CN4C=NC5=C(N=CN=C54)N
How it was run: as §1

UniProt P57737, sequence (P57737 whole entry, looked up): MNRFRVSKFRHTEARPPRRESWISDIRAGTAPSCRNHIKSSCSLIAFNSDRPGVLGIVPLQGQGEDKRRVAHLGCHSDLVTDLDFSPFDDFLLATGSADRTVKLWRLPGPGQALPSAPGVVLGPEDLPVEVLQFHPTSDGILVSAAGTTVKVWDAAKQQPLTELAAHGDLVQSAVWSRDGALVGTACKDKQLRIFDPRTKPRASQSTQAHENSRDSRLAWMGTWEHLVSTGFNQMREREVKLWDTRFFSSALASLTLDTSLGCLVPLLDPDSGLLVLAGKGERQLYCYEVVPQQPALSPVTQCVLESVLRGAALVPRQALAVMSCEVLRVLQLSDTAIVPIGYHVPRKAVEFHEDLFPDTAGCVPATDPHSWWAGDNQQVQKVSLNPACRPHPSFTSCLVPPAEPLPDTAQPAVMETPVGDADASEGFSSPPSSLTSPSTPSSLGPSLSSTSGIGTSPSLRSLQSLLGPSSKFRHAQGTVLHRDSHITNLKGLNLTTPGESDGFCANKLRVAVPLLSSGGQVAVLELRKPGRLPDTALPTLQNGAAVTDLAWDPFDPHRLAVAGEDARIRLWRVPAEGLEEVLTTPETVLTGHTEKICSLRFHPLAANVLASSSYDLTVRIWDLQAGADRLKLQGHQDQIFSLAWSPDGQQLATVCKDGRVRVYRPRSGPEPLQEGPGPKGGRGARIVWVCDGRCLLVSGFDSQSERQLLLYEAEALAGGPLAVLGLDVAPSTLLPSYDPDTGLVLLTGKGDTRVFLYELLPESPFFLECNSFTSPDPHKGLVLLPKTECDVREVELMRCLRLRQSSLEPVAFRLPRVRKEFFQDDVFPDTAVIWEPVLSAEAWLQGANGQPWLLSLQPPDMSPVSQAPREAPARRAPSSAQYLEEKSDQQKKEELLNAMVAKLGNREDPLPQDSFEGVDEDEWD
UniProt Q6P3W2, sequence (Q6P3W2 whole entry, looked up): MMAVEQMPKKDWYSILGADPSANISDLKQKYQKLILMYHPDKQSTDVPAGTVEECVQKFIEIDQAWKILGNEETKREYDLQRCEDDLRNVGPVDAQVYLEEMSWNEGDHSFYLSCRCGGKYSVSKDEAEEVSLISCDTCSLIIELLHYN
UniProt Q15398, sequence (Q15398 whole entry, looked up): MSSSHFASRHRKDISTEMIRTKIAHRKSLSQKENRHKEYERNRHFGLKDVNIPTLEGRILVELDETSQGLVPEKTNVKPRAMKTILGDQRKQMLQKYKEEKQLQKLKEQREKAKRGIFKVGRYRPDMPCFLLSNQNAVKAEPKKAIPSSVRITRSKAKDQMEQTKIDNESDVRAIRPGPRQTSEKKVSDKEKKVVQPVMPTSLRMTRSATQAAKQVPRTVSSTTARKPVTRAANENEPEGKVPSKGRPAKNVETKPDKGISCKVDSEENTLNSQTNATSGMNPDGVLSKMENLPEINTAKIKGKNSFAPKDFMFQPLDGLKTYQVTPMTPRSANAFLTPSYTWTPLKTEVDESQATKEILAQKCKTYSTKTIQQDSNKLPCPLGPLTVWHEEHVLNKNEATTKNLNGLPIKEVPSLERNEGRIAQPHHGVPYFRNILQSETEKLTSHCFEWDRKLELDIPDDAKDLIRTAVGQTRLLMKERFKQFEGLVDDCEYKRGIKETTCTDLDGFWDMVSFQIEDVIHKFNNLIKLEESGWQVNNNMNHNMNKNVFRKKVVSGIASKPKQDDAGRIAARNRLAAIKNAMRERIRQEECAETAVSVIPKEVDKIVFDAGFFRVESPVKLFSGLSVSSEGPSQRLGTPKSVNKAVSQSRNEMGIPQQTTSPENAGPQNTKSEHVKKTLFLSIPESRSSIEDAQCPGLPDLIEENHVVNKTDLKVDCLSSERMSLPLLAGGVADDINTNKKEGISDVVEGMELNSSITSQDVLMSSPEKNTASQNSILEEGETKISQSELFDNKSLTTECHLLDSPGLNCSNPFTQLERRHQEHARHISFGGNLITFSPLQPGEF
UniProt Q08345, sequence (Q08345 whole entry, looked up): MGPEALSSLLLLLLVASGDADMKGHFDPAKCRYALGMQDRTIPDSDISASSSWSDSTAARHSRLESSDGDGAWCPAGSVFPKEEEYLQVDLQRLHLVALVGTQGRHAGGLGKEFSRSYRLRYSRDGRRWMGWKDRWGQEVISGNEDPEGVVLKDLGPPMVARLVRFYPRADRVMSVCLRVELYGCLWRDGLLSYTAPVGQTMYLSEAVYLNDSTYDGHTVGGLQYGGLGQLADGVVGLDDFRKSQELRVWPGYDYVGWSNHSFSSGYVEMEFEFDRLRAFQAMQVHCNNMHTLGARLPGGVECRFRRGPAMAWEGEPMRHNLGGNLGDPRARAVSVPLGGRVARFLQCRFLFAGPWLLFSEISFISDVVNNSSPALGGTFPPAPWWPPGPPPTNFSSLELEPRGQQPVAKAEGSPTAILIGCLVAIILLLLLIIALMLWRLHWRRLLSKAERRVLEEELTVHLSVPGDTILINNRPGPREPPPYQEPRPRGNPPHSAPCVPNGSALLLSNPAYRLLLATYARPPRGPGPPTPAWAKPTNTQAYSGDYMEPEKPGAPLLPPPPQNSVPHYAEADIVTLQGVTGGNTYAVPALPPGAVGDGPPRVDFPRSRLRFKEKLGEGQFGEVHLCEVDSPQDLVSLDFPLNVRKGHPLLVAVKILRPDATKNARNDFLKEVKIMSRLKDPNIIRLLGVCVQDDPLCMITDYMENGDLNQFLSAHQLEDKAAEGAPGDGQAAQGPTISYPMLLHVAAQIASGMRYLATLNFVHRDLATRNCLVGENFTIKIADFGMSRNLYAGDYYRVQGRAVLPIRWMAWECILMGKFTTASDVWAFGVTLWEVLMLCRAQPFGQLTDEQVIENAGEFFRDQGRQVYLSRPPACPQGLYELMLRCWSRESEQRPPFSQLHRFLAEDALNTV
UniProt Q6ZWL3, sequence (Q6ZWL3 whole entry, looked up): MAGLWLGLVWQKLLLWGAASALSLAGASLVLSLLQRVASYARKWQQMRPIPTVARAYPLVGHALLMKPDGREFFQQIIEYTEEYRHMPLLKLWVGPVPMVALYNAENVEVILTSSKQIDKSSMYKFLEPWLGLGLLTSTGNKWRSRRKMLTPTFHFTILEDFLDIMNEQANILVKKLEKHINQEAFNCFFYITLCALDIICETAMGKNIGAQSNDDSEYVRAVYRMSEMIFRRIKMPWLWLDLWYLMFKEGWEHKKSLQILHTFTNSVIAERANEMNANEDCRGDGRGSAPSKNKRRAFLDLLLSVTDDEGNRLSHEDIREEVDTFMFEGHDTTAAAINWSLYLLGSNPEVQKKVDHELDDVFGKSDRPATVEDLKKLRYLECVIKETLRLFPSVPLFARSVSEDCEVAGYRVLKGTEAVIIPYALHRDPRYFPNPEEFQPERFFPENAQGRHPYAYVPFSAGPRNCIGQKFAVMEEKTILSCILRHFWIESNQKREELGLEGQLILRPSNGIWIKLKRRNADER
UniProt Q9NYP3, sequence (Q9NYP3 whole entry, looked up): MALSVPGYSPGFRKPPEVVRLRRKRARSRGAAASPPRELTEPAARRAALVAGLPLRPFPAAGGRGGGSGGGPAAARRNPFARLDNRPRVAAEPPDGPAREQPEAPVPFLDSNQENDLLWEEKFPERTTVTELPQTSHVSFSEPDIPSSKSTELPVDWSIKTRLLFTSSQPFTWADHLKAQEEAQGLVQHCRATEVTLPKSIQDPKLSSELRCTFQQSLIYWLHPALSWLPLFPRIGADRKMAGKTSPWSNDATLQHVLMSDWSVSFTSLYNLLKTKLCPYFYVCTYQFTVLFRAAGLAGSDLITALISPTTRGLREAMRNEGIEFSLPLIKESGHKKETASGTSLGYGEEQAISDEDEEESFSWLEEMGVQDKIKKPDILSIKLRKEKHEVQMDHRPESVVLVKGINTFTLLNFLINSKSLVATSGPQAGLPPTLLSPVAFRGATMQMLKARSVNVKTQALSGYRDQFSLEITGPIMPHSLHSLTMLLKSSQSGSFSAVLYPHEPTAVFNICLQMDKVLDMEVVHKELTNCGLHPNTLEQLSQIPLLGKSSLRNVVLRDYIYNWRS
UniProt G9CGD6, sequence (G9CGD6 whole entry, looked up): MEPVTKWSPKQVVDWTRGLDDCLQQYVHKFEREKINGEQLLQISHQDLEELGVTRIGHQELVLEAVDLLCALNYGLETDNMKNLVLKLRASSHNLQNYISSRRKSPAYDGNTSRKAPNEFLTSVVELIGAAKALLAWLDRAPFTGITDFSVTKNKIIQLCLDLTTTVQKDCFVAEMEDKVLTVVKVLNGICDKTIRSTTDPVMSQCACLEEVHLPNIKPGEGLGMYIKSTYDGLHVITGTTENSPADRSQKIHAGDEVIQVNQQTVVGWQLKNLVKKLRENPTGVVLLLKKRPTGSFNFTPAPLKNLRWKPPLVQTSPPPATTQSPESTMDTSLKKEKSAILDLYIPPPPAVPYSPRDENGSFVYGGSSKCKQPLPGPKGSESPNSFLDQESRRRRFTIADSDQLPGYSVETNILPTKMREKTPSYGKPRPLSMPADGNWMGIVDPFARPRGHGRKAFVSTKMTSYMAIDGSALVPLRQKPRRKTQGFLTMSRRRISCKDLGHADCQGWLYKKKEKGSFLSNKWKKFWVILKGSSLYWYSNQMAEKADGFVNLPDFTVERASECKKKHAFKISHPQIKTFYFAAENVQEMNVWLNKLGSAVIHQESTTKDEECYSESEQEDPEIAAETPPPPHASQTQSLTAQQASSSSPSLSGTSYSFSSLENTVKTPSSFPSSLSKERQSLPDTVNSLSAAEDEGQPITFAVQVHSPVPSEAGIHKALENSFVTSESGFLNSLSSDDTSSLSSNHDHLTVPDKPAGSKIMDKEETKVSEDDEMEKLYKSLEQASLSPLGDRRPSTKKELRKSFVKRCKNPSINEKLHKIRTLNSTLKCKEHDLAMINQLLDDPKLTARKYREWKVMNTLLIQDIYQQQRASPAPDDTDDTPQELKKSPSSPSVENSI

Target	log2 fold change [1]	log2 fold change [2]	log2 fold change [3]	log2 fold change [4]	log2 fold change [5]
DLGAP5 isoform 3 (UniProt Q15398)	-0.167	0.031	-0.036	0.021	–
DNA2 (UniProt P51530)	–	–	0.072	0.026	0.047
DDR1 isoform 5 (UniProt Q08345)	-0.1	0.057	-0.09	0.135	–
CLASP1 isoform 4 (UniProt Q7Z460)	–	–	–	–	0.056
CNK3/IPCEF1 isoform 2 (UniProt G9CGD6)	–	–	0	-0.817	-0.032
CHFR (UniProt Q96EP1)	–	–	-0.056	–	0.027
CORO7 (UniProt P57737)	–	–	0.165	0.164	0.18
DIAPH1 (UniProt H9KV28)	0.009	0.023	–	-0.117	0.007
DNAJC24 (UniProt Q6P3W2)	–	–	0.024	0.055	0.007
CSNK1A1 isoform 3 (UniProt P48729)	–	–	0.021	–	–
DALRD3 (UniProt Q5D0E6)	–	–	–	0.137	0.193
DDAH1 (UniProt O94760)	–	–	0.15	-0.072	0.005
COL6A3 (UniProt P12111)	-0.008	-0.04	-0.079	0.13	–
CYP4V2 (UniProt Q6ZWL3)	-0.119	0.188	0.035	–	–
CYP2S1 isoform 2 (UniProt Q96SQ9)	–	–	-0.123	–	0.033
DONSON (UniProt Q9NYP3)	-0.043	0.068	0.013	-0.243	–
